# Measurements as given in PubChem BioAssay AID434970 (Sanford-Burnham Center for Chemical Genomics, 2010).
# Screen size: about 11,000 compounds; about 310 (2.8%) were called active. Cut-off read from the data, not from the text of the source: active = activity change below about -85%; inactive = the rest. Only a selection was taken, and actives are over-represented in it overall.
# Test system: intestinal alkaline phosphatase [Mus musculus]
# Assay: mouse intestinal phosphatase enzyme activation – biochemical, luminescence, single concentration, confirmation (AID 434970)
# Conditions: purified mouse IAP, CDP-Star luminescence, 30 min, at 10 µM; activation factor: measured here: IAP activation factor, stronger effect = higher value; activity change, negative = activation: stronger effect = lower value
SMILES,activation factor,"activity change, negative = activation"
CCCN1C(=O)c2ccc(C(=O)NC3CCCCC3)cc2C1=O,1.07,-6.9% (inactive)
CCOc1ccc(C(=S)N2CCCC2)cc1,0.949,5.1% (inactive)
Cc1ccc(S(=O)(=O)N2CCC(C(=O)N[C@@H](C)C(=O)NC3CCCCC3)CC2)cc1,1.09,-8.65% (inactive)
COc1cc(-c2noc(CCC(N)=O)n2)cc(OC)c1OC,0.884,11.6% (inactive)
COc1cccc(C(=O)NC2CCN(C(=O)N3CCCCC3)CC2)c1,1.09,-9.3% (inactive)
Cc1oc(-c2ccccc2F)nc1CN1CCC(C(=O)NC2CCCc3ccccc32)CC1 (stereo not drawn),1.12,-12.4% (inactive)
Clc1ccc2nc(C3CCN(Cc4nnnn4C4CCCCC4)CC3)[nH]c2c1,1.15,-14.6% (inactive)
Cc1cc(NCCCn2ccnc2)n2c(nc3ccccc32)c1C#N,1.02,-2.25% (inactive)
O=C(NCc1ccccn1)NC12CC3CC(CC(C3)C1)C2,1.06,-6.25% (inactive)
CC(NC(=O)Nc1ccc(Cl)cc1)C(c1cccs1)N1CCOCC1 (stereo not drawn),1.71,-71.1% (inactive)
COC(=O)c1oc2ccc(Cl)cc2c1N,0.915,8.55% (inactive)
O=C(Nc1ccccc1)Nc1cccc(C(F)(F)F)c1,1.82,-82.1% (inactive)
CN(c1cccc(NC(=O)Nc2cccc(Cl)c2)c1)S(C)(=O)=O,2.47,-147% (active)
CCn1c(=O)c(C(=O)NCCN2CCCCC2)c(O)c2ccccc21,0.851,14.8% (inactive)
C=C(C)c1cccc(C(C)(C)NC(=O)Nc2ccc(C(N)=O)cc2)c1,2.18,-118% (active)
C[C@H](CO)N1C[C@H](C)[C@@H](CN(C)S(=O)(=O)c2cccs2)Oc2ccc(NC(=O)Nc3ccccc3)cc2C1=O,2.52,-152% (active)
Cc1oc(S(=O)(=O)N2CCCCC2)cc1NC(=O)Nc1ccc(Cl)cc1,1.42,-41.8% (inactive)
COCCN(CC(=O)NCc1ccc2c(c1)OCO2)C(=O)CCC(=O)Nc1nccs1,0.99,1% (inactive)
Fc1ccc(CNC(=S)Nc2cccc(C(F)(F)F)c2)cc1,1.28,-27.5% (inactive)
C=CCN(C(=O)CNC(=O)c1ccco1)C(C(=O)NC1CCCCC1)c1ccc(F)cc1 (stereo not drawn),1.05,-5.3% (inactive)
O=C(Nc1ccccc1-c1ccccc1)NC1CC2CCCC(C1)N2CCc1ccccc1 (stereo not drawn),1.76,-76.2% (inactive)
CCC(=O)N1c2ccccc2NC2=C(C(=O)CCC2)C1c1ccc(N(C)C)cc1 (stereo not drawn),1.18,-18.3% (inactive)
O=C(Nc1ccc(Cl)cc1)N[C@@H]1c2c(ccc3ccccc23)OC[C@@H]1CO,4.85,-385% (active)
Cc1csc(NC(=O)Nc2cccc(Cl)c2)n1,1.11,-11.1% (inactive)
N#CCc1ccc(NC(=O)Nc2cccc3ccccc23)cc1,1.89,-89.1% (inactive)
CCN(CC)S(=O)(=O)c1cccc(C(=O)Nc2cccc(C)c2)c1,0.938,6.2% (inactive)
CC(CCc1ccccc1)NC(=O)c1ccncc1 (stereo not drawn),0.938,6.2% (inactive)

SMILES,activation factor,"activity change, negative = activation"
CCOn1c(=O)c(-c2ccc(Cl)cc2)[n+]([O-])c2ccccc21,0.944,5.65% (inactive)
CCCCN1CCS(=O)(=O)N(Cc2ccccc2Br)CC(C(=O)OC)C1 (stereo not drawn),0.992,0.8% (inactive)
Cc1ccc(NC(=O)Cn2cccc2)c(C)c1,1.01,-1.25% (inactive)
COc1cc(CN(C2CC2)S(=O)(=O)c2ccccc2Br)cc(OC)c1,1.07,-7.4% (inactive)
COc1ccc(NC(=O)CCS(=O)(=O)c2cccc3nonc23)c(OC)c1,0.945,5.5% (inactive)
O=C(CN1CCN(Cc2ccc(Cl)cc2)CC1)N/N=C/c1ccncc1,0.975,2.5% (inactive)
COC(=O)c1c(NC(=O)c2ccccc2)sc(Cc2ccccc2)c1C,1,-0.05% (inactive)
COc1ccc(C(c2nnnn2Cc2cccs2)N2CCN(c3ccc(F)cc3)CC2)cc1OC (stereo not drawn),0.985,1.5% (inactive)
Cc1ccc(C(=O)Nc2nncs2)cc1S(=O)(=O)N1CCOCC1,0.927,7.35% (inactive)
COc1ccc(-c2nnc(SCC(=O)N3CCOCC3)n2C)cc1OC,1.07,-7.45% (inactive)
O=C(NCc1ccc(Cl)cc1Cl)C1CCN(S(=O)(=O)c2ccc3c(c2)OCCCO3)CC1,1.48,-48.2% (inactive)
O=C(Nc1cccc(F)c1)NC1CCCCCCC1,2.42,-142% (active)
Cc1ccc(-c2nnn(CC(=O)NC3CCN(Cc4ccccc4)CC3)n2)cc1,1.04,-4.25% (inactive)
Cc1ccc(NC(=S)NC(NC(=O)c2ccccc2C)C(Cl)(Cl)Cl)c(C)c1 (stereo not drawn),3.11,-211% (active)
COC(=O)c1sccc1NC(=O)C1CC=CCC1C(=O)O (stereo not drawn),0.998,0.15% (inactive)
O=C(Nc1cc(Cl)cc(Cl)c1)Nc1cnccn1,1.97,-96.5% (active)
S=C(NCc1ccccc1)NC1CCSc2ccccc21 (stereo not drawn),2.51,-151% (active)
O=C(NCC1CC1)C1CCCN(S(=O)(=O)c2ccc(-n3cnnn3)cc2)C1 (stereo not drawn),1.01,-0.9% (inactive)
COc1cccc(Cn2cnc3c(NS(=O)(=O)c4ccc(Cl)cc4Cl)c(C)c(C)cc32)c1,0.985,1.45% (inactive)
C[C@H](CO)N1C[C@H](C)[C@H](CN(C)Cc2ccccc2)Oc2ccc(NC(=O)Nc3ccc(F)cc3)cc2C1=O,1.54,-53.5% (inactive)
CSc1cccc(NC(=O)Nc2ccc(Cl)cc2)c1,2.06,-106% (active)
Cc1oc(-c2ccc3c(c2)OCCO3)cc1C(=O)NC(CCC(=O)O)C(=O)O (stereo not drawn),0.95,5.05% (inactive)
CCOC(=O)N1CCN(S(=O)(=O)c2ccc3c(c2)SCC(=O)N3)CC1,1.06,-6.25% (inactive)
Cc1cc(C)cc(NC2=NC3(CCCCC3)N=C(N)N2)c1,3.22,-222% (active)
COc1ccc(N=NC2=C(O)CC(C)(C)CC2=O)c(OC)c1,0.743,25.7% (inactive)
C#CCOCCOCCOCCNc1nc(N2CCN(C(=O)CCCCCCCCCCNC(=O)[C@H](CCCCN)n3cc(C)nn3)CC2)nc(N2CCN(C(=O)CCCCCCCCCCNC(=O)[C@@H]([C@H](C)CC)n3cc(CCCCCN)nn3)CC2)n1,3.63,-263% (active)
CC[C@H](C)[C@@H](C(=O)NCCCCCCCCCCC(=O)N1CCN(C(=O)OC(C)(C)C)CC1)n1cc(CCCCN=C(NC(=O)OC(C)(C)C)NC(=O)OC(C)(C)C)nn1,2.29,-128% (active)
